Reference: PubChem BioAssay (NCI)
About 79,000 compounds went through this panel and 15% of them were active in at least one assay; those are over-represented in the sample as a whole. No stated cut-off is given here; in the data, active means growth inhibition above about 70%; inactive means the rest.

Columns and labels:
[1] = NCI Yeast Anticancer Drug Screen. Data for the rad50 strain (AID 155);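 further: 0% = growth of vehicle-only cultures of the same strain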; details: S. cerevisiae rad50 strain growth inhibition; at 50.0 µM; stronger effect = higher value
How it was run: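 Inhibition values express reduced yeast growth in compound-treated cultures relative to vehicle-treated controls.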

[2] = NCI Yeast Anticancer Drug Screen. Data for the mec2-1 strain (AID 157); details: S. cerevisiae mec2-1 strain, at 50.0 µM, stronger effect = higher value
How it was run: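 Mutant yeast (mec2-1) grown with compound; growth inhibition relative to vehicle control reported.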

[3] = NCI Yeast Anticancer Drug Screen. Data for the sgs1 mgt1 strain (AID 161);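 further: 0% = growth of cultures given vehicle only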; details: S. cerevisiae sgs1 mgt1 strain, at 50.0 µM, stronger effect = higher value
How it was run: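 Compounds are added to genetically altered yeast, and growth is compared with cultures given vehicle alone to give percent inhibition.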

[4] = NCI Yeast Anticancer Drug Screen. Data for the cln2 rad14 strain (AID 165);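 further: 0% = growth equal to vehicle treated cultures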; details: S. cerevisiae cln2 rad14 strain, at 50.0 µM, stronger effect = higher value
How it was run: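 Readout is yeast growth inhibition versus vehicle-treated controls, using a strain with cln2 and rad14 alterations exposed to compound.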

[5] = NCI Yeast Anticancer Drug Screen. Data for the bub3 strain (AID 167); details: S. cerevisiae bub3 mutant strain, at 50.0 µM, stronger effect = higher value
How it was run: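 Steps: expose the mutant yeast strain to compound; grow alongside vehicle-treated cultures; measure growth; express inhibition against the vehicle cultures.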

[6] = NCI Yeast Anticancer Drug Screen. Data for the mlh1 rad18 strain (AID 175); details: S. cerevisiae mlh1 rad18 strain growth inhibition; at 50.0 µM; stronger effect = higher value
How it was run: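 Genetically defined yeast (DNA repair-deficient) exposed to compounds; growth inhibition determined relative to vehicle.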

Measured: growth inhibition

CCOC(=O)/C(C#N)=N\Nc1ccccc1
inactive: [1] -15.5% | [2] 14.6% | [3] -1.7% | [4] -25.3% | [5] -1.85% | [6] -12.9%

COc1ccc(-n2c(N)c(C#N)c(C#N)c2-c2ccco2)cc1
inactive: [1] 6.7% | [2] 9% | [3] -9.3% | [4] -20.1% | [5] -25.4% | [6] -39%

CCCCC(C)(CCN)CCCC
inactive: [1] 5.05% | [2] 1.4% | [3] -5.05% | [4] 7.4% | [5] -3% | [6] 0.1%

COc1cccc(C2=NC(C(C)C)CO2)c1OC (stereo unspecified)
inactive: [1] -11.3% | [2] -16.4% | [3] -15.8% | [4] 19.9% | [5] -8.35% | [6] -4.35%

Nc1ccc(C(=O)Oc2ccc(OC(=O)c3ccccc3)cc2)cc1
inactive: [1] 9.7% | [2] 20.1% | [3] 18.9% | [4] -6.8% | [5] 0.4% | [6] 13.9%

O=C1N2CCCSC2=NC1(c1ccccc1)c1ccccc1
inactive: [1] -7.15% | [2] 0.7% | [3] 1.75% | [4] 11.2% | [5] 13.2% | [6] -0.05%

CCOC(=O)C(C(=O)OCC)C(C(=O)OCC)(C(=O)OCC)C(C(=O)OCC)C(=O)OCC
inactive: [1] -15.2% | [2] -9.15% | [3] 1.85% | [4] -3.55% | [5] -3.65% | [6] -19.9%

COc1ccc(-n2c(N)c(C#N)c(C#N)c2-c2ccccc2)cc1
inactive: [1] 7.85% | [2] 8.6% | [3] -16.6% | [4] -4.95% | [5] -6.25% | [6] -49.1%

CCCCSC1=NCCN1
inactive: [1] 14.8% | [2] 9.15% | [3] -3.9% | [4] 5.5% | [5] 5.25% | [6] 10.5%

O=CNC(CSC(=O)c1ccccc1)C(=O)O (stereo unspecified)
inactive: [1] -0.35% | [2] -3.75% | [3] -7.2% | [4] -15.2% | [5] -11.7% | [6] -12.7%

CC1=C(C(=O)NN)CC/C1=N\N
inactive: [1] -25.4% | [2] -18.8% | [3] -11.5% | [4] -10.6% | [5] -9.3% | [6] -10.6%

O=C1C2C3CCC(C3)C2C(=O)N1CCO (stereo unspecified)
inactive: [1] 3.35% | [2] 6% | [3] 7.15% | [4] 4.85% | [5] 17.9% | [6] -2.45%

CCOC(=O)CCC1(C(=O)OC)C(=O)CCCCCCCC1C(=O)OC (stereo unspecified)
inactive: [1] -1.85% | [2] -5.65% | [3] 20.3% | [4] 20.6% | [5] 19.4% | [6] 7.3%

COc1cccc(C2=CCCCCC2)c1OC
inactive: [1] 1.15% | [2] -12.8% | [3] -9.45% | [4] -23% | [5] -15.9% | [6] 4.3%

O=C(/C=C/c1ccccc1)Oc1ccccc1
inactive: [1] 3.45% | [2] 5.55% | [3] 1.5% | [4] -19.9% | [5] 23.8% | [6] -4.85%

CCCCc1ccc(Nc2c(C(=O)OCC)cnc3cc4c(cc23)OCO4)cc1
inactive: [1] 4.6% | [2] -12.4% | [3] -15.2% | [4] 8.5% | [5] 3.95% | [6] -17.4%

COc1cccc2c1c1ccc3c(c1n2C)C(=O)C=CC3=O
inactive: [1] 23.6% | [2] 22.6% | [3] 21.9% | [4] 11.2% | [5] 4.85% | [6] 20.6%

Cc1ccc(N=NC2=C3Sc4ccccc4N=C2N(c2ccc(Br)cc2)C(=S)N3c2ccc(Cl)cc2)cc1
inactive: [1] -8.6% | [2] -3.35% | [3] -21.4% | [4] 18.9% | [5] -3.4% | [6] 1.05%

CC1(C)NC(=S)NC1=S
inactive: [1] 5.4% | [2] -6.9% | [3] -13.9% | [4] -26.9% | [5] -4.45% | [6] -4.35%

COc1nc(NC2OC(CO)C(O)C(O)C2O)cc(=O)[nH]1 (stereo unspecified)
inactive: [1] -4.2% | [2] -7.45% | [3] 1.45% | [4] -3.15% | [5] -37.7% | [6] -6.45%

O=C1C=CC(=O)N1CCCCN1C(=O)C=CC1=O
inactive: [1] 18.8% | [2] 3.75% | [3] -17.9% | [4] -20.1% | [5] -14.4% | [6] -11.9%
